# Measured values from PubChem BioAssay (Tox21).
# Results filed as inconclusive are left out. A number with no mark means an inactive call. Activity calls are given as the source filed them. Calls follow the shape of the dose curve; as a rule, active = well fitted activation curve with a large enough effect in the signal ratio in the repeat runs (not every such curve was filed as active); inconclusive = weak or mixed curves; inactive = flat fitted curve, though single readings scatter; the % refers to the signal ratio.
# Experiment: qHTS assay to identify small molecule agonists of H2AX (AID 1224845)
# Conditions: CHO-K1 phospho-H2AX Ser139 HTRF, 3 h; series mostly up to 154 µM
# Method in brief: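 Wild-type CHO-K1 cells, plated overnight, exposed 3hr at 37C to 15 concentrations (0.76% DMSO final). Lysed, then HTRF anti-pH2AX (S139) cryptate and anti-H2AX-d2 antibodies, 24 hr room temperature; 665/620 nm emission read.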
# % is scaled to controls: 0 for no effect and ±100 for the full control effect.
Structure (SMILES),outcome,activation (H2AX phosphorylation)
CC1=CC[C@H](CC=O)C1(C)C,inactive,
COCC(=O)Nc1c(I)c(C(=O)NCC(O)CO)c(I)c(C(=O)N(C)CC(O)CO)c1I (stereo not given),inactive,
COc1ccc(N=Nc2cc(C)c(N=Nc3ccc(S(=O)(=O)O)cc3)cc2OC)cc1,inactive,
NS(=O)(=O)c1cc2c(cc1Cl)NC(C(Cl)Cl)NS2(=O)=O (stereo not given),inactive,
C[Si]1(C)N[Si](C)(C)N[Si](C)(C)N1,inactive,
CCC(O)C(C)(C)C (stereo not given),inactive,
O=C(O)c1ccccc1C(=O)OCc1ccccc1,inactive,
C=CCOCC(O)CCl (stereo not given),inactive,
CCC1Nc2cc(Cl)c(S(N)(=O)=O)cc2S(=O)(=O)N1 (stereo not given),inactive,
FC(F)(F)/C(=N\OCC1OCCO1)c1ccc(Cl)cc1,inactive,
C1=C\CC/C=C\CC/1,inactive,
CCCCCCCCCCCCC1CO1 (stereo not given),inactive,
Nc1ccc(/C=C/c2ccc(N)cc2S(=O)(=O)O)c(S(=O)(=O)O)c1,,-0.0976% [at 0.582 µM]
O=S1(=O)CCCC1,inactive,
CC(=O)OC(C)c1ccccc1 (stereo not given),inactive,
O=C(Nc1cccc(C2=NCCN2)c1)Nc1cccc(C2=NCCN2)c1,,0.307% [at 31.6 µM]
CCOC(=O)CCCCCCCCC(=O)OCC,inactive,
OC(CCN1CCCCC1)(c1ccccc1)c1ccccc1,inactive,

Structure (SMILES),outcome,activation (H2AX phosphorylation)
CCCO,inactive,
C/C=C(\C)C(=O)OCC/C=C\CC,inactive,
Cc1ccc(C(=O)C(=O)O)cc1C,inactive,
Nc1cc(S(=O)(=O)O)ccc1S(=O)(=O)O,inactive,
CC(=O)N(CC(O)CO)c1c(I)c(C(=O)NCC(O)CO)c(I)c(C(=O)NCC(O)CO)c1I (stereo not given),inactive,
CCOC(=O)C(C)(C)C,inactive,
O=C(O)c1ccccc1C(=O)Nc1ccc(S(=O)(=O)Nc2nccs2)cc1,inactive,
CCCCCCCC[Si](OCC)(OCC)OCC,inactive,
CC(C)=CC(C)(C)C,inactive,
COCCOCCOCCOC,inactive,
CC(=O)OCC(=O)[C@@]1(O)[C@H](OC(C)=O)C[C@H]2[C@@H]3CCC4=CC(=O)C=C[C@]4(C)[C@@]3(F)[C@@H](O)C[C@@]21C,inactive,
CCCCC(CC)COC(=O)c1ccccc1 (stereo not given),inactive,
C=C[C@@H](C)CCC=C(C)C,inactive,
CCCCCC1Nc2cc(C(F)(F)F)c(S(N)(=O)=O)cc2S(=O)(=O)N1 (stereo not given),inactive,
COc1cc([N+](=O)[O-])ccc1N,inactive,
CC(CC(=O)O)CC(C)(C)C (stereo not given),inactive,
CCCCC(CC)C(=O)OC(C)C (stereo not given),inactive,
